From PubChem BioAssay AID504815 (NMMLSC, 2011)
Measured potencies and affinities stand elsewhere. The source made the active and inactive calls.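 The calls were made as follows: active = compounds with a tight curve fit, inhibition span over 25% and half-maximal concentration below 10 µM; inactive = the rest.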

Molecular target: Beta-adrenergic receptor kinase 1 (Homo sapiens) (UniProt P25098)
Test: Second cherry pick dose-response of GRK2-aptamer binding blockers, biochemical bead flow cytometry (AID 504815)
Conditions: biotinylated GRK2 beads, FAM-aptamer displacement; series mostly up to 33 µM

Sequence of Beta-adrenergic receptor kinase 1 (Homo sapiens) (P25098 whole entry, looked up): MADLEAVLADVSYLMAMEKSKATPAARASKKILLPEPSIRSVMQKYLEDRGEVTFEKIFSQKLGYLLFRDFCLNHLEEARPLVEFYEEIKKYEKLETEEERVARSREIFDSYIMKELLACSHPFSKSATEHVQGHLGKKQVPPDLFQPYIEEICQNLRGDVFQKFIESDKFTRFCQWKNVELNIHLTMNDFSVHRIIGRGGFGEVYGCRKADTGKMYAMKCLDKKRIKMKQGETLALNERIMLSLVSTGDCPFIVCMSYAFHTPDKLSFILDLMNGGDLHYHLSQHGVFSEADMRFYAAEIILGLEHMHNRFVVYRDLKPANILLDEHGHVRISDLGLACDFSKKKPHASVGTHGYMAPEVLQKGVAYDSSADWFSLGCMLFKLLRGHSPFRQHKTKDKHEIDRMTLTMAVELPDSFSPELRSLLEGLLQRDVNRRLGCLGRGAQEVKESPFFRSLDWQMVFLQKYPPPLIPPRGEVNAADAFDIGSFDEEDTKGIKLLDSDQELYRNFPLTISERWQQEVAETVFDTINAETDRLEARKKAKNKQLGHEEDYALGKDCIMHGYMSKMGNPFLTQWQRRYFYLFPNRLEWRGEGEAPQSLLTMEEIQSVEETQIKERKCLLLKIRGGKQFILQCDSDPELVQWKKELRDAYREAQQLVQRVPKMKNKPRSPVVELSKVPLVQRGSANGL

outcome, inactive:
CCc1ccccc1NC(=O)CCS(=O)(=O)c1ccc(OC)cc1, O=C(CCS(=O)(=O)c1ccc(Br)cc1)NCc1ccco1, O=C(CCS(=O)(=O)c1ccc(Br)cc1)NCCc1ccccc1, CCN(CC)c1ccc(NC(=O)CCS(=O)(=O)c2ccc(Br)cc2)c(C)c1, Cc1ccccc1NC(=O)CCS(=O)(=O)c1ccc(Br)cc1, CCc1ccccc1NC(=O)CCS(=O)(=O)c1ccc(Br)cc1, O=C(CCS(=O)(=O)c1ccc(Br)cc1)NCCc1ccc(Cl)cc1, O=C(CCS(=O)(=O)c1ccc(Br)cc1)NC1CCCC1, O=C(CCS(=O)(=O)c1ccc(Br)cc1)Nc1cc(F)ccc1F, COc1ccc(-c2csc3nc(-c4ccc(C)cc4)oc(=O)c23)cc1OC, COC(=O)c1ccc(NC(=O)CCS(=O)(=O)c2ccc(Br)cc2)cc1, CCOc1ccc(NC(=O)CCS(=O)(=O)c2ccc(Br)cc2)cc1, COc1ccc([N+](=O)[O-])cc1NC(=O)CCS(=O)(=O)c1ccc(Br)cc1, O=C(CCS(=O)(=O)c1ccc(Br)cc1)NCc1ccc(F)cc1, O=C(CCS(=O)(=O)c1ccc(Br)cc1)Nc1ccc(Br)cc1F, C#CCSc1nc2sc3c(c2c(=O)n1C)CCC3, COc1ccc(CNC(=O)CCS(=O)(=O)c2ccc(Br)cc2)cc1, O=C(CCS(=O)(=O)c1ccc(Br)cc1)NCc1cccs1, COc1ccc(Cl)cc1NC(=O)CCS(=O)(=O)c1ccc(Br)cc1, CCOc1ccccc1NC(=O)CCS(=O)(=O)c1ccc(Br)cc1
